Reference: PubChem BioAssay (NCATS)
“And” between values parts separate entries of the source, which are not always exact repeats. Equal values may be shown once. Inconclusive results are not listed. The source made the active and inactive calls. Unless noted, calls come from the whole dose curve; as a rule, active = well fitted curve in either direction with a large enough effect (not every such curve was filed as active); inconclusive = small, poorly fitted or top-dose-only effect, or another doubt; inactive = flat fitted curve, though single readings scatter.

How the values were obtained:
[1] = Stat Signaling Pathway (AID 446); conditions: ME-180 (cervical carcinoma) SIE beta-lactamase reporter, IL-6 stimulated, 5 h; series mostly up to 17.2 µM;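 note: ME-180 cervical cancer cells given 40 pM IL-6 alongside compound; SIE-controlled beta-lactamase reporter measured as 460/530 nm FRET emission ratio; % is set by controls: 0 for no effect and ±100 for the full control effect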
In short: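 Compound effects on IL-6-induced STAT reporter activity were measured in ME-180 cells. After overnight culture, cells were co-treated with 40 pM IL-6 for 5 hrs before beta-lactamase substrate loading at room temperature.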

[2] = biological target: Glucocorticoid receptor (Homo sapiens) (UniProt P04150); experiment: GR-GFP Redistribution (AID 450;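 active = compounds whose dose series gives a full or clear partial fitted curve of increased nuclear translocation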; note: potency is the fitted concentration of half-maximal effect); conditions: U2OS GR-GFP nuclear translocation, laser cytometry, 2 h
[3] = biological target: Glucocorticoid receptor (Homo sapiens) (UniProt P04150); experiment: GR-EFC Redistribution (AID 451; calls by dose curve; note: potency is the fitted concentration of half-maximal effect); conditions: CHO-K1 GR-EFC translocation, beta-gal luminescence, 2 h
In short: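 CHO-K1 cells stably expressing nuclear-localized β-gal enzyme acceptor and GR fused C-terminally to the enzyme donor fragment; ligand-driven nuclear translocation restores β-gal by complementation. Compounds titrated up to 46 uM final, 2 h at 37 °C; luminescence read.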

[4] = biological target: Mitogen-activated protein kinase 10 (Mus musculus) (UniProt Q61831); experiment: JNK3 AlphaScreen Assay (AID 530); conditions: JNK3 lysate, c-Jun phosphorylation; series mostly up to 57.1 µM;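 note: kinase came from lysate of stimulated human HepG2 cells; signal reports phosphorylation of biotinylated GST-cJun 1-79 at Ser73 with 10 µM ATP; % is set by controls: 0 for no effect and ±100 for the full control effect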
In short: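 Phosphorylation of biotinylated GST-cJun(1-79) at Ser73 is measured by AlphaScreen proximity luminescence. Enzyme is JNK3 in HepG2 lysates activated with interleukin-1beta and tumor necrosis factor alpha; ATP is 10 uM final.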

[5] = Cell Viability - N2a (AID 540; active = well fitted curve in the direction sought with a large enough effect; an effect the other way counts as inactive or inconclusive;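 note: plate controls were DMSO alone for no effect and tamoxifen control for full effect; nearly all actives have a fitted effect of over 45% in size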); conditions: N2a mouse neuroblastoma cell viability; series mostly up to 92.2 µM
In short: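 CellTiter-Glo ATP luminescence, read 20 min after reagent at room temperature, reported viability following 40 h compound treatment at 37 °C. N2a mouse neuroblastoma cells seeded 1500/well; Hill equation gave AC50.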

[6] = Cell Viability - NIH 3T3 (AID 541; active = well fitted curve in the direction sought with a large enough effect; an effect the other way counts as inactive or inconclusive;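 note: cells exposed to compound for 40 hours; plate controls were DMSO alone for no effect and tamoxifen positive control for full effect; nearly all actives have a fitted effect of over 25% in size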); conditions: NIH 3T3 cell viability, qHTS; activity change, negative = cytotoxicity: at 92.2 µM (top of the series)
In short: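 Intracellular ATP (CellTiter-Glo luminescence, 20 min at room temperature) measured after 40 hr compound exposure at 37 °C of 1000 NIH 3T3 mouse fibroblasts/well in complete medium; AC50 derived by Hill-equation modelling of qHTS concentration-response curves.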

[7] = Cell Viability - HUV-EC-C (AID 542; active = well fitted curve in the direction sought with a large enough effect; an effect the other way counts as inactive or inconclusive;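 note: cells exposed to compound for 40 hours; % is set by controls: 0 for no effect and ±100 for the full control effect; nearly all actives have a fitted effect of over 35% in size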); conditions: HUV-EC-C endothelial cell viability, qHTS; series mostly up to 92.2 µM
In short: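 CellTiter-Glo luminescence measured ATP loss in HUV-EC-C cells (1000/well) after 40 hr compound exposure at 37 °C, in complete culture medium. Concentration-response data were Hill-fitted to give AC50.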

[8] = Cell Viability - H-4-II-E (AID 543; active = well fitted curve in the direction sought with a large enough effect; an effect the other way counts as inactive or inconclusive;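 note: cells exposed to compound for 40 hours; nearly all actives have a fitted effect of over 35% in size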; note: potency is the fitted concentration of half-maximal effect); conditions: H-4-II-E rat hepatoma viability; series mostly up to 92.2 µM
In short: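 CellTiter-Glo luminescence (intracellular ATP) measured after 40 h compound exposure at 37 °C in H-4-II-E rat hepatoma cells seeded at 1500/well. Values are AC50s fitted with the standard Hill equation.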

[9] = Cell Viability - Renal Proximal Tubule (AID 545; active = well fitted curve in the direction sought with a large enough effect; an effect the other way counts as inactive or inconclusive;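 note: cells exposed to compound for 40 hours; 0% = DMSO only and -100% = 100 µM tamoxifen; nearly all actives have a fitted effect of over 40% in size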); conditions: renal proximal tubule cells viability, primary cells of rat origin; activity change, negative = cytotoxicity: at 91.7 µM (top of the series)
In short: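 Cytotoxicity is scored as a concentration-dependent drop in cellular ATP in primary rat renal proximal tubule cells exposed for 40 hr. AC50 derives from Hill modelling.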

[10] = Cell Viability - Mesenchymal (AID 546; active = well fitted curve in the direction sought with a large enough effect; an effect the other way counts as inactive or inconclusive;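 note: cells exposed to compound for 40 hours before reading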; note: potency is the fitted concentration of half-maximal effect;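 for activity change, negative = cytotoxicity: 0% = DMSO only and -100% = 100 µM tamoxifen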); conditions: mesenchymal cells viability, qHTS; activity change, negative = cytotoxicity: at 91.7 µM (top of the series)
In short: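 In this qHTS cytotoxicity format, glomerulus-derived human mesenchymal kidney cells received compound for 40 hr, then luciferase-based ATP quantitation. Concentration-response data were fitted with the Hill equation.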

Sequence of Glucocorticoid receptor (Homo sapiens) (P04150 whole entry, looked up, the tested form may be a part): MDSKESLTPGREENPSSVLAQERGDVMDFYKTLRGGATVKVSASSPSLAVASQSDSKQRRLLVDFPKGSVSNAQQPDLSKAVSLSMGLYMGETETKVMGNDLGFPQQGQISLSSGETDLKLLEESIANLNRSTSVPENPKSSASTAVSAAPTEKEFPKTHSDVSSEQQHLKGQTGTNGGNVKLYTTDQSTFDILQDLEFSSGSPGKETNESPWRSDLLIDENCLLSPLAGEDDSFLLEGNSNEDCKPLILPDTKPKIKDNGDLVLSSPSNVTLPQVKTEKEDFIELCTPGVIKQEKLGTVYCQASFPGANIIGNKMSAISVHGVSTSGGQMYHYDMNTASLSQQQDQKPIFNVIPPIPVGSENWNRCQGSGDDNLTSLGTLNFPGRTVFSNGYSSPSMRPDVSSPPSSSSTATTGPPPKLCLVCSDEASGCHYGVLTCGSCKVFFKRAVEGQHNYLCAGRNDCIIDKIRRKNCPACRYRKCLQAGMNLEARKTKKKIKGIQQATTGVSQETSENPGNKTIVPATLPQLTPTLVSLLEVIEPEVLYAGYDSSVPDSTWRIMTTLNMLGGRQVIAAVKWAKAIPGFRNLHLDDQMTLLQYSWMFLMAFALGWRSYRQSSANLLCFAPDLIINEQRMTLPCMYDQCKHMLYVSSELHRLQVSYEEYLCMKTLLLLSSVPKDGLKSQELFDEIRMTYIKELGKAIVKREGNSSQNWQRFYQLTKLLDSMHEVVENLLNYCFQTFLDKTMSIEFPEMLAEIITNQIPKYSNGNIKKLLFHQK

CC(C)NNC(=O)c1ccncc1
inactive: outcome [1] | Potency [2] > 46 µM and > 20.6 µM | Potency [3] > 46 µM and > 20.6 µM | Potency [4]

CC[N+](C)(C)c1cccc(O)c1
inactive: outcome [1] | Potency [4]

N[C@@H](COP(=O)(O)O)C(=O)O
inactive: Potency [2] > 46 µM | Potency [3] > 46 µM

C[n+]1cc2c3c(ccc2c2ccc4cc5c(cc4c21)OCO5)OCO3
inactive: Potency [3] > 46 µM and > 20.6 µM | Potency [4]
active: Potency [2] 6.57 µM

CSc1ccc(C(=O)c2[nH]c(=O)[nH]c2C)cc1
inactive: outcome [1] | Potency [4]

CN1CCN(CC(=O)N2c3ccccc3C(=O)Nc3cccnc32)CC1
inactive: outcome [1] | Potency [2] > 46 µM and > 20.6 µM | Potency [3] > 46 µM and > 20.6 µM | Potency [4]

NC(=O)N1c2ccccc2C=Cc2ccccc21
inactive: outcome [1] | outcome [5] | activity change, negative = cytotoxicity [6] -9.01% | Potency [7] | Potency [8] | activity change, negative = cytotoxicity [9] 2.97% | Potency [10]

CN=C(NC#N)NCCSCc1nc[nH]c1C
inactive: outcome [1] | outcome [5] | activity change, negative = cytotoxicity [6] -4.92% | Potency [7] | Potency [8] | activity change, negative = cytotoxicity [9] -10.6% | Potency [10]

O=C(O)CCCCCCCC(=O)O
inactive: Potency [4]

CCCCCCCC/C=C\CCCCCCCC(=O)NCc1ccc(O)c(OC)c1
inactive: Potency [3] > 46 µM

Nc1nc(N)c2nc(-c3ccccc3)c(N)nc2n1
active: activity change, negative = cytotoxicity [6] -88.4% | Potency [8] 0.316 µM | activity change, negative = cytotoxicity [9] -93% | Potency [10] 25.1 µM
inactive: outcome [1] | Potency [2] > 46 µM and > 20.6 µM | Potency [3] > 46 µM and > 20.6 µM | Potency [4]

O=C1CC2(CCCC2)CC(=O)N1CCCCN1CCN(c2ncccn2)CC1
inactive: outcome [1] | Potency [4]

NC(=Nc1ccccc1)Nc1ccccc1
inactive: Potency [4] | outcome [5] | activity change, negative = cytotoxicity [6] -3.31% | Potency [7] | Potency [8] | activity change, negative = cytotoxicity [9] -3.07% | Potency [10]

CCN(CC)CC(=O)Nc1c(C)cccc1C
inactive: outcome [1] | Potency [4]

C#CCN(C)CCCOc1ccc(Cl)cc1Cl
inactive: outcome [1] | Potency [2] > 46 µM and > 20.6 µM | Potency [3] > 46 µM and > 20.6 µM | Potency [4]

COc1cc(Cc2cnc(N)nc2N)cc(OC)c1OC
inactive: outcome [1] | Potency [4] | outcome [5] | activity change, negative = cytotoxicity [6] -10.3% | Potency [7] | activity change, negative = cytotoxicity [9] -5.57% | Potency [10]

CCN(CC)CCOCCOC(=O)C1(c2ccccc2)CCCC1
inactive: outcome [1] | Potency [2] > 46 µM and > 20.6 µM | Potency [3] > 46 µM and > 20.6 µM | Potency [4]

COc1cc2c(cc1OC)-c1cc(=Nc3c(C)cc(C)cc3C)n(C)c(=O)n1CC2
inactive: Potency [2] > 46 µM | Potency [3] > 46 µM | Potency [4]

CCCCOCCOCCOCc1cc2c(cc1CCC)OCO2
inactive: outcome [5] | Potency [7] | Potency [8] | activity change, negative = cytotoxicity [9] -1.35% | Potency [10]

Cc1ccc(Cl)c(Nc2ccccc2C(=O)O)c1Cl
inactive: outcome [1] | Potency [2] > 46 µM and > 20.6 µM | Potency [3] > 46 µM and > 20.6 µM | Potency [4]

CCCCNC(=O)NS(=O)(=O)c1ccc(C)cc1
inactive: outcome [1] | Potency [2] > 46 µM and > 20.6 µM | Potency [3] > 46 µM and > 20.6 µM | outcome [5] | activity change, negative = cytotoxicity [6] -10.4% | Potency [7] | Potency [8] | activity change, negative = cytotoxicity [9] -6.67% | Potency [10]

CCc1cccc(N(C)C(N)=Nc2cccc3ccccc23)c1
inactive: Potency [2] > 46 µM | Potency [3] > 46 µM
